Screening data deposited in PubChem by Sanford-Burnham Center for Chemical Genomics.
CYP2C19 act – activators of human cytochrome P450 2C19; AID 1025; P33261; recombinant CYP2C19, luciferin-H EGE luminescence; hits give high values; 0 = fully inhibited enzyme, 1 = untreated enzyme; 96,000 tested, under 10 active; activation factor at 5 µM;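 active means activation factor of at least 2 at 5 µM in the primary screen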;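 further: 0 = wells with 2.5 mM tranylcypromine and 1 = vehicle-only wells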
PLAP act – activators of human placental alkaline phosphatase | AID 696 | P05187 | activation fold at 20 µM | purified PLAP enzyme, luminescent substrate read-out; hits give high values | actives 1.2% (n = 96,000); in the data active means activation fold above about 2
CYP2C9 inhib – inhibitors of human CYP2C9. P11712. CYP2C9 Supersomes, luciferin-H conversion, luminescence. inhibition, % at 5 µM. actives 20% (n = 96,000). AID 777;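 active means blocking of liver enzyme CYP2C9 beyond about 50% at 5 µM, limit read from the data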
Target sequence (P11712 whole entry, looked up): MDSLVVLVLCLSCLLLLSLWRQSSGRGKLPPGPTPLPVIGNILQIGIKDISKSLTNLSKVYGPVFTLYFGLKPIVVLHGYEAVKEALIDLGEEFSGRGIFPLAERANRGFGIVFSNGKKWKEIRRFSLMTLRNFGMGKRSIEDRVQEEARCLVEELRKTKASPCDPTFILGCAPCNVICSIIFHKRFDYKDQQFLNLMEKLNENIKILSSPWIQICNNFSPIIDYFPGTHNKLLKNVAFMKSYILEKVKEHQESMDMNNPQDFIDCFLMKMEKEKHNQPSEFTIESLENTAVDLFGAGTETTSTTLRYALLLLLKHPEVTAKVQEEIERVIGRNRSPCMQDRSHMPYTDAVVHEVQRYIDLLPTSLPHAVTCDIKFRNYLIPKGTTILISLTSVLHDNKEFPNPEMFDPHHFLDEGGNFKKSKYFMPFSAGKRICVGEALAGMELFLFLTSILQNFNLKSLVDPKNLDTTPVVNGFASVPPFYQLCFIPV
CYP2C9 activ – activators of human CYP2C9. recombinant CYP2C9, luciferin-H conversion, luminescence; hits give high values; factor 1 = untreated enzyme, 0 = blocked. activation factor at 5 µM. P11712. actives 1.4% (n = 96,000). AID 1024;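 active means activation factor of 2 or more for CYP2C9 at a 5 µM dose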;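 further: 0 = sulfaphenazole-blocked wells and 1 = vehicle-only wells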
CYP2C19 inhib – inhibitors of human CYP2C19 | CYP2C19 Supersomes, luciferin-H EGE luminescence, 30 min | inhibition, % at 5 µM | actives 21% (n = 96,000) | P33261;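 active means CYP2C19 inhibition above a set limit at 5 µM in the primary screen, cut at about 50% in these data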;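 further: plate controls were negative control wells for no effect and 2.5 mM tranylcypromine positive control for full effect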
* marks the source's active call; other numbers are inactive results. Rows were chosen to be rich in hits. Some 31% of all compounds tested hit in one or more screens of this group.

SMILES | CYP2C19 act | PLAP act | CYP2C9 inhib | CYP2C9 activ | CYP2C19 inhib
COC(=O)Cc1c(O)ccn(Cc2ccc(F)cc2)c1=O | 1 | 1.2 | -13 | 1.1 | -3
COc1ccc2nc(CC(C)(C)CC(=O)O)c[n+]([O-])c2c1 | 0.8 | 0.8 | 4 | 1 | 18
CC1CCCN(C(=O)Cc2ccc(F)cc2)C1 (stereo not given) | 0.3 | 0.9 | 33 | 0.7 | 73*
Cc1cc(C)n(CCCNC(=O)c2ccc(S(=O)(=O)NCc3ccco3)cc2)n1 | 0.9 | 1.2 | 50* | 0.5 | 10
Cc1cccnc1NC1OC(=O)c2ccccc21 (stereo not given) | 1.1 | 0.9 | -3 | 1 | -15
O=C(CN1CCC(n2nnc3cc(F)ccc32)CC1)NCCc1nc2ccccc2[nH]1 | 1 | 1.2 | -3 | 1 | -5
Cc1cc(C)n2nc[n+](C)c2n1 | 1 | 0.9 | 20 | 0.8 | 2
COc1ccc2[nH]c3nc(SCc4nnc(-c5ccc(C)cc5)o4)nnc3c2c1 | 0.5 | 1.4 | 72* | 0.3 | 52*
CC(C)Cn1cnc2c1c(=O)n(CC(=O)Nc1ccc3c(c1)OCO3)c(=O)n2Cc1ccccc1 | 1 | 1 | -12 | 1.1 | -1
COc1cc(NS(=O)(=O)c2ccc(F)cc2)c(OC)cc1NC(C)=O | 0 | 1.1 | 67* | 0.3 | 99*
CN(C)C=Nc1ncc2c3ccccc3n(CCN(C)C)c2c1C#N | 0.8 | 1.5 | 58* | 0.4 | 19
COc1ccc(C(=O)Nn2cnnc2)c(OC)c1 | 0.7 | 0.9 | 29 | 0.7 | 34
COc1ccc(OC)c(N(CC(=O)N2CCC(C)CC2)S(=O)(=O)c2ccc(OC)c(OC)c2)c1 | 0.8 | 1.5 | 39 | 0.6 | 16
O=C(CCCn1c(SCC(=O)NC2CCCCC2)nc2ccccc2c1=O)NCC1CCCO1 (stereo not given) | 0.6 | 1.3 | 65* | 0.4 | 36
CCCn1c(NCc2cc(OC)ccc2OC)nc2ccccc21 | 0.3 | 0.8 | 28 | 0.7 | 68*
CCOC(=O)C1CCN(Cc2nc3ccccc3c(=O)n2-c2ccc(F)cc2)CC1 | 0.9 | 1.5 | 68* | 0.3 | 13
CCn1c(SCc2ccc(F)cc2)nnc1-c1nn(-c2ccccc2)ccc1=O | 1.1 | 1.3 | -21 | 1.2 | -9
O=[N+]([O-])c1cc(C(F)(F)F)ccc1N1CCN(S(=O)(=O)c2ccc3ccccc3c2)CC1 | 0.4 | 0.8 | -14 | 1.1 | 58*
O=C(NCCc1ccc(Cl)cc1)c1cnc2n(c1=O)CCS2 | 0.5 | 0.9 | 13 | 0.9 | 55*
OC1(c2ccc(F)cc2)CCN(Cc2ccccc2)C1 (stereo not given) | 0.2 | 0.8 | 1 | 1 | 84*
COc1ccc(C(=O)Nc2ccccc2-c2nnn(CC(=O)Nc3ccc4c(c3)OCCO4)n2)cc1 | 0.9 | 1 | 31 | 0.7 | 6
CC(CCc1ccccc1)NC(=O)c1ccc(Cl)nc1 (stereo not given) | 0.7 | 0.9 | 20 | 0.8 | 26
Cc1ccc(C(=O)Nc2ccc3c(c2)OCO3)cc1 | 0.6 | 0.9 | 27 | 0.7 | 38
O=C(NCCCN1CCOCC1)c1cc(-c2ccc(O)cc2)on1 | 1.1 | 0.9 | -121 | 2.2* | -8
O=C(COC(=O)C1CC(=O)N(c2ccccc2)C1)c1ccccc1 (stereo not given) | 0.8 | 0.8 | 22 | 0.8 | 19
SMILES | CYP2C19 act | PLAP act | CYP2C9 inhib | CYP2C9 activ | CYP2C19 inhib
CCn1c(=NC(=O)c2ccc(S(=O)(=O)N3CCOCC3)cc2)sc2cccc(OC)c21 | 0.9 | 1.2 | -8 | 1.1 | 12
O=S(=O)(N1CCCCCC1)N1CCN(S(=O)(=O)N2CCOCC2)CC1 | 0.9 | 1.3 | 9 | 0.9 | 9
CCOC(=O)N1CCN(S(=O)(=O)c2ccc(C(=O)Nc3nc4ccc(F)cc4s3)cc2)CC1 | 0.8 | 0.9 | 64* | 0.4 | 22
Cc1ccc2[nH]c3c(c2c1)CN(C(=O)CN1c2ccc(F)cc2CCC1C)CC3 (stereo not given) | 0.7 | 1.2 | 46 | 0.5 | 29
Cc1cc(C)n(CC(O)COc2cccc(OCC(O)Cn3nc(C)cc3C)c2)n1 (stereo not given) | 0.5 | 1.8 | 29 | 0.7 | 48
COc1ccccc1-c1nnc(N(C)C(=O)C2CCCO2)s1 (stereo not given) | 0.7 | 1 | -19 | 1.2 | 31
COC(=O)c1ccccc1NC(=O)C1CCCC1 | 0.4 | 1 | -39 | 1.4 | 57*
CCOC(=O)c1nnn(-c2nn3nnnc3c3ccccc23)c1C | 1.1 | 1.1 | 55* | 0.4 | -11
